Results from PubChem BioAssay AID686978 (National Center for Advancing Translational Sciences (NCATS), 2013).
Out of some 420,000 compounds screened, about 64,000 (15%) were called active. Inconclusive results (about 27%) are left out. These entries were drawn from the full list. Values without a mark were called inactive. The call rests on the fitted dose curve; in most records, active means well fitted inhibition curve with a large enough effect; inconclusive means small, poorly fitted or top-dose-only effect; inactive means flat fitted curve, though single readings scatter.

Test: qHTS for Inhibitors of human tyrosyl-DNA phosphodiesterase 1 (TDP1): qHTS in cells in absence of CPT; further: nearly all actives have a fitted effect of over 55% in size
Conditions: DT40 Tdp1-/- hTDP1 cells, no CPT, ATP luminescence, 48 h; activity change, negative = growth inhibition: at 46.2 µM (top of the series)
Method in brief: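 DT40 Tdp1-/-;hTDP1 cells, no CPT (DMSO vehicle only), 400 cells/well; compounds pin-transferred; ≥48 hr, 37 °C; CellTiter-Glo 30 min RT dark, luminescence read.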
On the % scale 0 is the no-effect control and ±100 the full control effect; potency means the concentration at half of the fitted maximal effect.

SMILES	activity change, negative = growth inhibition [%]	Potency
O=C(COC(=O)CCCSc1nc2ccccc2[nH]1)Nc1ccc(Oc2ccccc2)cc1	-25.9	
CC1(c2ccc(Cl)cc2)NC(=O)N(CC(=O)c2ccc3c(c2)OCO3)C1=O (configuration not stated)	-5.62	
CN(Cc1ccccc1)c1ccc(-c2nc(-c3ccccc3)no2)cc1[N+](=O)[O-]	-28.4	
Cc1ccc(/C=N/NC(=S)NC2CCCCC2)o1		4.11 µM (active)
COC(=O)Cn1c(=NC(=O)CSCC(=O)Nc2cc(C)on2)sc2ccccc21	-27.7	
O=C(Nc1ccc2c(c1)nc1n2CCCCC1)c1cc(S(=O)(=O)N2CCOCC2)ccc1Cl		14.6 µM (active)
COc1ccc(Cl)cc1NC(=O)CN(C)C(=O)c1cc2ccccc2cc1OC		18.4 µM (active)
Cc1cccc(-n2c(Cc3cc(=O)[nH]c(=O)[nH]3)nnc2SC(C)C)c1	-10.6	
O=C(O)C(c1ccccc1)C1(O)CCCCC1 (configuration not stated)	-7.94	
CCOC(=O)/C(=N\Nc1ccccc1[N+](=O)[O-])c1csc(Nc2ccccc2)n1		16.4 µM (active)
COc1ccc(N2C(=O)CCC(C(=O)Nc3ccccn3)C2c2ccc(OC)c(OC)c2)cc1 (configuration not stated)	-20.8	
COc1ccc(NC(=O)CCNS(=O)(=O)c2ccc3c(c2)c(=O)n(C)c(=O)n3C)cc1OC	-28	
CSc1cccc(NC(=S)N(Cc2ccccc2)Cc2ccccn2)c1		20.6 µM (active)
CS(=O)(=O)c1ccc2nc(NC(=O)C3C4C=CC(C4)C3C(=O)O)sc2c1 (configuration not stated)	-12.2	
N=c1oc2ccccc2cc1C(=O)N/N=C/c1ccccc1	-7.25	
Cc1cc(C)c(S(=O)(=O)N2CCC(C(=O)OCc3c(C)noc3C)CC2)c(C)c1	2.1	
NCC(=O)c1cccc2ccc[n+]([O-])c12	-0.678	
CCN(CC(=O)NCCc1ccccc1)S(=O)(=O)c1ccccc1	-17.2	
Cc1ccc(NC(=O)COC(=O)CN2CCSC2=O)cc1F	9.29	
COc1ccc2c(c1)C(C)=CC(C)(C)N2C(=O)CNCc1ccc2c(c1)OCO2		20.6 µM (active)
CN1CCN(c2ccc(S(=O)(=O)Nc3ccccc3)cc2[N+](=O)[O-])CC1		9.2 µM (active)
CCOCCCN1C(=O)C2C(C(=O)Nc3ccc(OCC)cc3)C3C=CC2(O3)C1C(=O)NC1CCCCC1 (configuration not stated)	-14.8	
COc1ccc(Cc2nnc(SCC(=O)Nc3ccc(C)c(C)c3)o2)cc1OC	-26.6	
CSc1nnnn1-c1c(C)cc(C)cc1C	7.83	
NC(=NC(=O)c1ccccc1)N1CCOCC1	-7.81	

SMILES	activity change, negative = growth inhibition [%]	Potency
COC(=O)CSc1nc(C)c2ccc(OC)cc2n1	-3.51	
COc1ccc(CCNC(=O)COC(=O)/C=C/c2cccs2)cc1OC	-1.02	
O=C(NCCc1c[nH]c2ccccc12)C1CCN(Cc2ccc(Br)cc2)CC1		16.4 µM (active)
CC(=O)N1CCN(C(=O)Nc2cccc(C(F)(F)F)c2)CC1	-15.5	
COc1ccc(OC)c(C(=O)c2ccc(Cl)cc2)c1	2.86	
O=C1O/C(=C\c2ccc(O)cc2)C(O)=C1c1ccc(O)cc1	-6.83	
Cc1noc(C)c1/C=N/Nc1ccc2ccccc2n1	7.72	
Cc1c(-c2cccc(NC(=O)C(C)(C)C)c2)nc2ncccn12	-3.43	
CCC(C)(C(=O)NC1CCCCC1)N(C)C(=O)c1ccc2c(c1)OCO2 (configuration not stated)	-9.92	
Cc1cccc(CN2CCN(Cc3cnn(-c4ccccc4F)c3)CC2CCO)n1 (configuration not stated)	-16	
Cc1ccc(Cl)cc1N(C)C(=O)C1CCCN(c2ncnc3onc(-c4ccc(F)cc4)c23)C1 (configuration not stated)		4.11 µM (active)
COc1ccc(S(=O)(=O)Nc2ccc3oc(C)c(C(C)=O)c3c2)cc1		5.17 µM (active)
CCOC(=O)C1(Cc2ccccc2C)CCCN(S(C)(=O)=O)C1 (configuration not stated)	10.4	
CCOC(=O)c1sc(/N=C/C2=C(O)CC(C)(C)CC2=O)c(C(=O)OCC)c1C	2.25	
CCCCNC(=O)N(O)C1N(/N=C/c2ccc(N(C)C)cc2)C(=S)SC1(C)C (configuration not stated)	-11	
Cn1nc(-c2ccc(Cl)cc2)c2cc(C(=O)NCc3ccco3)sc21		20.6 µM (active)
COc1ccccc1-c1nnc(-c2ccc(F)cc2)o1	-26.4	
C=CCNC(=O)CC12CC3CC(C1)CC(CC(=O)NCC=C)(C3)C2	-16.4	
CCC(=O)c1cn(CCOc2ccccc2OC)c2ccccc12		23.1 µM (active)
CN(C)c1ccc(C=NCCc2ccc(S(N)(=O)=O)cc2)cc1	2.16	
NC(=O)CSc1nnc(NC(=O)c2ccc3ccccc3c2)s1	-2.45	
COc1ccc(CCNc2nc(-c3ccc(Cl)cc3)cc(C(F)(F)F)n2)cc1OC		25.9 µM (active)
NC(=O)CN1CCCC1c1ccc2c(c1)OCCO2 (configuration not stated)	-8.83	
COc1ccc(C(=O)c2oc3ccccc3c2NC(=O)COc2cccc(C)c2)cc1	-5.81	
CC(=O)/C(C)=N\O	-5.03	

SMILES	activity change, negative = growth inhibition [%]	Potency
CCOC(=O)Cc1cc(=O)[nH]c(/N=C(\N)Nc2ccc(OC)cc2)n1	-6.58	
C=CCNC(=O)/C(=C\c1cccc([N+](=O)[O-])c1)NC(=O)c1ccccc1	2.93	
CCc1noc(C)c1C(=O)OCC(=O)c1ccc(NC(=O)CC(C)C)cc1		25.9 µM (active)
Nc1ccccc1SCc1cc([N+](=O)[O-])cc2c1OCOC2	-24.8	
Cc1cc(C)cc(NC(=O)N2CCC(NC(=O)c3ccc(F)cc3)CC2)c1	-4.78	
Cc1ccc(-c2nc(C)sc2CC(=O)O)cc1	0.642	
CCOC(=O)C1CCN(C(=O)Nc2ccc(Cl)cc2)CC1	-21.3	
CCN(CC)P(=O)(C(NC(=O)OC)C(F)(F)C(F)(F)C(F)(F)C(F)F)N(CC)CC (configuration not stated)	-6.34	
CN(C)c1nccc(NCc2ccccc2)c1C#N	-11.5	
Cc1cc(C)n(Cc2cnc(N3CCOCC3)s2)n1	32.3	
COc1ccccc1C(=O)N(C1=NC(C)CS1)c1ccc(Cl)cc1 (configuration not stated)	-5.33	
Cc1sc2ncnc(N3CCC(C(=O)NNC(=O)c4ccc(F)cc4)CC3)c2c1C		16.4 µM (active)
CCOC(=O)C(=O)C1C(=O)Nc2ccccc21 (configuration not stated)	5.01	
Cn1cccc1C(=O)N1CCC[C@@]2(CCN(Cc3nccs3)C2)C1	-6.43	
COC1[C@H](OC(N)=O)C(O)[C@H](Oc2ccc3c(O)c(NC(=O)c4ccc(O)c(CC=C(C)C)c4)c(=O)oc3c2C)OC1(C)C (some centres not stated)	-6.85	
CC(C)Oc1ccc(C(CC(=O)N2CCOCC2)C(C)C)cc1 (configuration not stated)	13.9	
COc1ccc(NC(=O)c2cnc(NS(=O)(=O)c3ccccc3)nc2)cc1	-14.2	
COc1cc(/C=C2/C(=O)NN(c3cccc(Cl)c3)C2=O)cc(Br)c1O	-2.28	
CS(=O)(=O)N(CC(=O)N1CCN(Cc2ccc3c(c2)OCO3)CC1)c1ccc2c(c1)OCO2	-25.9	
Cc1ccccc1NC(=O)NCC1CCN(Cc2cccc(Cl)c2)CC1		inactive
O=C1CCCC2=C1C(c1cccs1)n1nc(SCc3ccccc3)nc1N2 (configuration not stated)		14.6 µM (active)
COc1cc(NC(=O)c2noc3c2CSc2ccccc2-3)cc(OC)c1OC		8.2 µM (active)
COc1cccc(/C=N/NC(=O)CNC(=O)c2ccc(S(=O)(=O)N3CCOCC3)cc2)c1OC	-23.8	
CCOC(=O)c1cc2c(nc1NC(=S)Nc1ccccc1)CC(C)(CC)OC2 (configuration not stated)	4.78	
COc1cc(OC)c(C(=O)OCC(=O)N2CC(=O)Nc3ccccc32)cc1OC	12.3	

SMILES	activity change, negative = growth inhibition [%]	Potency
COCCn1cnnc1SCC(=O)Nc1cccc(S(=O)(=O)N2CCCCC2)c1	-10.9	
Cc1c(C(=O)Nc2ccccc2Cl)oc2ccc(S(=O)(=O)N3CCC4(CC3)OCCO4)cc12	-27.9	
CCc1ccccc1N1CC(c2nc3ccccc3n2CCCCOc2ccccc2)CC1=O (configuration not stated)	-19.2	
O=S1(=O)CCN(Cc2ccccc2Cl)CC1	3.47	
CC(C)CC(=O)NCC(c1ccc2c(c1)OCO2)N1CCN(c2ccc(F)cc2)CC1 (configuration not stated)		25.9 µM (active)
CCOc1ccc(NC(=O)c2ccccc2NS(C)(=O)=O)cc1		18.4 µM (active)
Cc1ccc(N(CC(=O)Nc2cc(C)cc(C)c2)S(=O)(=O)c2cccc3nonc23)cc1	-14.4	
Cc1cccc(C)c1NC(=O)Nc1ccccc1-n1ccnc1	2.52	
O=C(O)c1cc(Cl)c(Cl)cc1C(=O)Nc1cccc2ncccc12	-3.56	
Cc1ccccc1OCC(=O)N(Cc1cccc(F)c1)C1CCS(=O)(=O)C1 (configuration not stated)	2.13	
CCC(Oc1ccccc1)C(=O)NCc1cccnc1 (configuration not stated)	-9.49	
O=C(NC1CCN(Cc2ccccc2)CC1)c1ccc(Oc2cc(Cl)cc(Cl)c2)o1		18.4 µM (active)
COC(=O)C1CCN(C(=O)COC(=O)c2cc(S(=O)(=O)N3CCOCC3)ccc2C)CC1	-11	
CCN(CC(=O)Nc1ccc(S(=O)(=O)N2CCCC2)cc1)CC(=O)Nc1cccc(OC)c1	-6.85	
Cn1c(-c2ccccc2)c[n+]2c1CCCCC2	0.0239	
Cc1cccc(OCCC(=O)OCc2csc(CC(=O)Nc3ccccc3C)n2)c1	0.189	
COCCN1C(=O)N[C@@H](c2ccccc2)C(C(=O)OC)=C1C	-8.68	
CC1CCN(C(=O)c2ccc3c(=O)n4c(nc3c2)CCCCC4)CC1	1.08	
O=C(Nc1cccc(Cl)c1)c1csnn1	-4.55	
CCCNC(=O)N1CCN(C(=O)NCCC)CC1	4.59	
CCOC(=O)Cn1nnnc1C	-9.63	
CCOC(=O)N1CCN(CC(=O)Nc2cc(C)nn2-c2nc3ccccc3s2)CC1		23.1 µM (active)
